# In paper PMC7862700, “An all-to-all approach to the identification of sequence-specific readers for epigenetic DNA modifications on cytosine”:
# Columns and labels:
# Assay in all cases: DAPPL (digital affinity profiling via proximity ligation, sequencing); 10 mM Tris-HCl pH 7.5, 50 mM NaCl, 1 mM DTT, 4% glycerol, room temperature, 30 min; GST-TFs on glutathione beads, 16-mer random dsDNA library, 0.1% formaldehyde crosslink after washing; high values mean tight binding
# Details in all cases: protein: recombinant; tags: N-terminal GST; dsDNA, one strand shown
# FLI1 = target: T1, FLI1 (Homo sapiens, UniProt Q01543 1-452)
# T1 sequence: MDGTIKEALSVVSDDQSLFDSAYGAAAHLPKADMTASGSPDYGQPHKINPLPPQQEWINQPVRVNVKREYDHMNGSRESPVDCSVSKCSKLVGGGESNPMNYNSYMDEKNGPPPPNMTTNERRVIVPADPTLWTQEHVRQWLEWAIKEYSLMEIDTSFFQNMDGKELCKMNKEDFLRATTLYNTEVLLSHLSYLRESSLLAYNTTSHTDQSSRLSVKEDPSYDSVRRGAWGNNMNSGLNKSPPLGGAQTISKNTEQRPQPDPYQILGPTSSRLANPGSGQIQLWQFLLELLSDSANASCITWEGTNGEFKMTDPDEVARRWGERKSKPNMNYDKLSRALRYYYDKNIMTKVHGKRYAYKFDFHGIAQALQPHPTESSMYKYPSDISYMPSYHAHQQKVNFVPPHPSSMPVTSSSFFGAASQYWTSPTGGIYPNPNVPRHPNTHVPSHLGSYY
# In short: (§1)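 After expression in yeast as GST fusions, human transcription factors were bound to glutathione beads, DNA-barcoded and mixed with a tag-only sample. The pools were incubated with 200 nmole of a 16-mer random double-stranded DNA library in Tris/NaCl/DTT/glycerol buffer (30 min, room temperature), washed and crosslinked with 0.1% formaldehyde. Proximity ligation with BsaI/T4 ligase ran for 1 h at 37 °C, before PCR amplification and sequencing on an Illumina NextSeq500. Binding signal is a hexamer's read frequency for a factor divided by its frequency for the tag-only sample.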
# ELK1 = target: T2, ELK1 (Homo sapiens, UniProt P19419 1-428)
# T2 sequence: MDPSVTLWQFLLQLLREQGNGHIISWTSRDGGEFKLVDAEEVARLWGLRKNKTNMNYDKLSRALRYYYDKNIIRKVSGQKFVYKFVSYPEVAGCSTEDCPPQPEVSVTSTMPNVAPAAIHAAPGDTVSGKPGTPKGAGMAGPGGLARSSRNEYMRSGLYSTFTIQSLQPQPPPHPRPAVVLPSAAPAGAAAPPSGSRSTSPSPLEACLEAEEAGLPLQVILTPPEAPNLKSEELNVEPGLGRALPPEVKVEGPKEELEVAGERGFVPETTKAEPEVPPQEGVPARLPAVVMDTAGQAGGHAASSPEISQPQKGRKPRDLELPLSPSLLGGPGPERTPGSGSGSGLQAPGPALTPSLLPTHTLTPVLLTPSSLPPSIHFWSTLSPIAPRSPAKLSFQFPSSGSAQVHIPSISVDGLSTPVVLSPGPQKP
# In short: as §1
# GABPA = target: T3, GABPA (Homo sapiens, UniProt Q06546 1-454)
# T3 sequence: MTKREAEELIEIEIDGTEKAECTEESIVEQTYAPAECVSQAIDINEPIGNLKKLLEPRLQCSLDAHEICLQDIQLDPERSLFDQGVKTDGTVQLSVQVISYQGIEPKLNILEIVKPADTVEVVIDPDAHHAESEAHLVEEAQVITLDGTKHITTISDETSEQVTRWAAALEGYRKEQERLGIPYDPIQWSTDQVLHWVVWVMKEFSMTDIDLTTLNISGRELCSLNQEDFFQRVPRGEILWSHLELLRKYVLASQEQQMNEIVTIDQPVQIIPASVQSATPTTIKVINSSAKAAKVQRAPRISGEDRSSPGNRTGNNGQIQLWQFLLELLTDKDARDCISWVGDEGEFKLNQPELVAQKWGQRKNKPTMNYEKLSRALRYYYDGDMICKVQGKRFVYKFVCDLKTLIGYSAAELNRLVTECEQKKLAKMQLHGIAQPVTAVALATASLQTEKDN
# In short: as §1
# ERG = target: T4, ERG (Homo sapiens, UniProt P11308 1-479)
# T4 sequence: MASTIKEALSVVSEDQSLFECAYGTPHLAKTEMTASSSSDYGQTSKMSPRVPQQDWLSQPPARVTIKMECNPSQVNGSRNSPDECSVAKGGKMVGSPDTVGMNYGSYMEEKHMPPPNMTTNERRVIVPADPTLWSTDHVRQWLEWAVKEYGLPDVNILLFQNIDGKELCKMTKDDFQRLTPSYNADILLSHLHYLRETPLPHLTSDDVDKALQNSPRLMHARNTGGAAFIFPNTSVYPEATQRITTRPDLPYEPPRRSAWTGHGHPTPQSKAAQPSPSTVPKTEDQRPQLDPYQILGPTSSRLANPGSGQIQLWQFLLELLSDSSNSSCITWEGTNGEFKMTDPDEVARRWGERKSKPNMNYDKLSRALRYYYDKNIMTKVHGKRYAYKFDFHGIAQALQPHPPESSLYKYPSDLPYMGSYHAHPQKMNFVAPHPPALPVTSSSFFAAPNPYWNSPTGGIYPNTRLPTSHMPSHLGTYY
# In short: as §1
# ELF1 = ELF1 (Homo sapiens, UniProt P32519 1-619)
# Sequence of ELF1 (P32519 whole entry): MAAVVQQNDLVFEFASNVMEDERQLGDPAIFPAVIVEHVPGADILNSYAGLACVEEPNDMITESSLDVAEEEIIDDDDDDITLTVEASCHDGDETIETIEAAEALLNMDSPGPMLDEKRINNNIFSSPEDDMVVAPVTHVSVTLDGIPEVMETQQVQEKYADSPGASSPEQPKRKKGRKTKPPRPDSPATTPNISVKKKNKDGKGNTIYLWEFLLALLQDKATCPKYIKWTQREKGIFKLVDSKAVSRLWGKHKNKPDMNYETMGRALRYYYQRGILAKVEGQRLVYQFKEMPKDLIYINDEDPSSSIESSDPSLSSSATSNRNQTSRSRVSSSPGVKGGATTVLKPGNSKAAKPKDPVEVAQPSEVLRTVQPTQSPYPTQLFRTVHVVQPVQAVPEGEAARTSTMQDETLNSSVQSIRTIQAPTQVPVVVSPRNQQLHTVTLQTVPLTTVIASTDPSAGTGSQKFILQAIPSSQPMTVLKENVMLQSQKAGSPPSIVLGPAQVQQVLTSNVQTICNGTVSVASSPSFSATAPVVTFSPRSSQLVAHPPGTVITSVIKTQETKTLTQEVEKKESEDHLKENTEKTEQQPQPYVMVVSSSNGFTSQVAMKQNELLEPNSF
# In short: as §1
# EHF = target: T5, EHF (Homo sapiens, UniProt Q9NZC4 1-300)
# T5 sequence: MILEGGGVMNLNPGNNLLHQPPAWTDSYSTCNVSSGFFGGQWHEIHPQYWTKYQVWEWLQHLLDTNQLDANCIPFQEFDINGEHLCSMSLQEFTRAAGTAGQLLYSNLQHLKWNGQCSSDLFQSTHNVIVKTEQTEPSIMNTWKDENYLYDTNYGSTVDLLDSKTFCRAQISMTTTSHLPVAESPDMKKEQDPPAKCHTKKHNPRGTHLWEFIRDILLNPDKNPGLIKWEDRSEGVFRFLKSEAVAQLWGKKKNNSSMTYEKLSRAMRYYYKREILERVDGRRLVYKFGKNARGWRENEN
# In short: as §1
# SPI1 = SPI1 (Homo sapiens, UniProt P17947 1-270)
# In short: as §1
# SPIB = SPIB (Homo sapiens, UniProt Q01892 1-262)
# Sequence of SPIB (Q01892 whole entry): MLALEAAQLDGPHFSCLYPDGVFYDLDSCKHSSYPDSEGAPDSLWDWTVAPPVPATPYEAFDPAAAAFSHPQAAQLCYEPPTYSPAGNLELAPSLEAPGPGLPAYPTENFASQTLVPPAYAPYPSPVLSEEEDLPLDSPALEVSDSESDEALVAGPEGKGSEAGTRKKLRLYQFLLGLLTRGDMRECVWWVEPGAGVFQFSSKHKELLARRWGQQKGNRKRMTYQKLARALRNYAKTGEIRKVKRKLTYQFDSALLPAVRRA
# In short: as §1
# ELK3 = target: T6, ELK3 (Homo sapiens, UniProt P41970 1-407)
# T6 sequence: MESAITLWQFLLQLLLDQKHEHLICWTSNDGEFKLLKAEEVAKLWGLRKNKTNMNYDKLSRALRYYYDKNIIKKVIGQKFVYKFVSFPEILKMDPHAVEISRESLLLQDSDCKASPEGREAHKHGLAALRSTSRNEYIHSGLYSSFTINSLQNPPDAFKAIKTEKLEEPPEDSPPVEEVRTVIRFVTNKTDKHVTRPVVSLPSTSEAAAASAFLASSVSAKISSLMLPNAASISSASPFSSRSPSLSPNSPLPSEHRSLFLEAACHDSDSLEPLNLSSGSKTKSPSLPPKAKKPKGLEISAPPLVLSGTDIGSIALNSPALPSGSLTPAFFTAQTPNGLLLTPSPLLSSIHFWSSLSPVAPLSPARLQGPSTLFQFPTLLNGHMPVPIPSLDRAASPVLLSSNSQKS
# In short: as §1
sequence,measurement,setting,value
AATCCT,binding signal,FLI1,"1.46 fold enrichment (6-mer frequency, TF over GST control)"
same,binding signal,ELK1,"1.31 fold enrichment (6-mer frequency, TF over GST control)"
same,binding signal,GABPA,"1.34 fold enrichment (6-mer frequency, TF over GST control)"
same,binding signal,ERG,"1.41 fold enrichment (6-mer frequency, TF over GST control)"
same,binding signal,ELF1,"1.36 fold enrichment (6-mer frequency, TF over GST control)"
same,binding signal,EHF,"1.33 fold enrichment (6-mer frequency, TF over GST control)"
same,binding signal,SPI1,"1.37 fold enrichment (6-mer frequency, TF over GST control)"
same,binding signal,SPIB,"1.38 fold enrichment (6-mer frequency, TF over GST control)"
same,binding signal,ELK3,"1.46 fold enrichment (6-mer frequency, TF over GST control)"
